A selection: hits, their analogues and other compounds. The true share with any hit is near 2.8%.
KDM5B inhibitor = KDM5B demethylase inhibition | Q9UGL1 | AID 1347165 | 220,000 tested, 2.6% active | Potency, µM (top dose mostly 57.7 µM), actives largely listed as inhibitors | KDM5B demethylase, FDH-coupled NADH fluorescence (FDH is formaldehyde dehydrogenase); note: potency is the fitted concentration of half-maximal effect; 0% is about no effect; nearly all actives have a fitted effect of over 70% in size
Target sequence (Q9UGL1 whole entry, looked up): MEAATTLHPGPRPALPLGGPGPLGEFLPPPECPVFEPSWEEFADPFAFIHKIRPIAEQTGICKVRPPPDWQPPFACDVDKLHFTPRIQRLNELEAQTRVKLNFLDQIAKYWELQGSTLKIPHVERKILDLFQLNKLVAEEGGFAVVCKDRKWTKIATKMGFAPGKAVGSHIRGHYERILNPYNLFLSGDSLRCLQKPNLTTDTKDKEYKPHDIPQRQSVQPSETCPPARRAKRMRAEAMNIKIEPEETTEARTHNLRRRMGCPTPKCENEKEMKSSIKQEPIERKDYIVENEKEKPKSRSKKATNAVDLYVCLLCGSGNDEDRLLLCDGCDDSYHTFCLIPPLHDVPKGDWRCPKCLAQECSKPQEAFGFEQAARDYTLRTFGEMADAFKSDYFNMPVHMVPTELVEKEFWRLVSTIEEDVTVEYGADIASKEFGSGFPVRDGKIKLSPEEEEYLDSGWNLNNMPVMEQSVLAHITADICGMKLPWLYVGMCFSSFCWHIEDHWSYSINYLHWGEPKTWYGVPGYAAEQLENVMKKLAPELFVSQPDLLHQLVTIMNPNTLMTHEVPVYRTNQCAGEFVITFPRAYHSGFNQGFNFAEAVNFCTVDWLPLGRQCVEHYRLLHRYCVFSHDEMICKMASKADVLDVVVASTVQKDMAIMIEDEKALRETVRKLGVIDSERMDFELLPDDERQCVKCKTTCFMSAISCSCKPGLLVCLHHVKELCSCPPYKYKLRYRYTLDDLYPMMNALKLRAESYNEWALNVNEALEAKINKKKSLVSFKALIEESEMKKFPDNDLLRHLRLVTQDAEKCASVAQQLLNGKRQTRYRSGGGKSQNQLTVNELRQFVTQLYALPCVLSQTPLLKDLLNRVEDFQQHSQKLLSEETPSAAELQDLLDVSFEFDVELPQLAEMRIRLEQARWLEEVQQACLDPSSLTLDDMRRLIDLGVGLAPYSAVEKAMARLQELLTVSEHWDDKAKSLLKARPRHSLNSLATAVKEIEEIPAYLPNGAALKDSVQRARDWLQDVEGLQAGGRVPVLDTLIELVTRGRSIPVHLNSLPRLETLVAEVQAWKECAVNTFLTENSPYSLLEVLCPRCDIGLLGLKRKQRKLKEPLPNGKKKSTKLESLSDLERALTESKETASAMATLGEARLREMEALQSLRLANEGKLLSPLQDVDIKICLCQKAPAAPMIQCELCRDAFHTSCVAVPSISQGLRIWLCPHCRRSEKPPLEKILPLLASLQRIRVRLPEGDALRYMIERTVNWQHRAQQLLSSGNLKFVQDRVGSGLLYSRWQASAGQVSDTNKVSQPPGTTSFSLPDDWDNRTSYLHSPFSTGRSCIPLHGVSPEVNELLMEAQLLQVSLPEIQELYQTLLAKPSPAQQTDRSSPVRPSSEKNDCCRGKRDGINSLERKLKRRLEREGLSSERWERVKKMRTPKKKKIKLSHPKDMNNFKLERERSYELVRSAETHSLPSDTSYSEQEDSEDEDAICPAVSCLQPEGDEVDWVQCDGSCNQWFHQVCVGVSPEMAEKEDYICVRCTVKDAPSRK
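Measured: NADH fluorescence change, 30 min, RT. System: KDM5BΔAP 200 nM final, H3K4me3 peptide, α-KG, Fe(II), ascorbate, NAD⁺ plus FDH, pH 7.5 HEPES. Compounds: titrated, 10 min pre-incubation with enzyme.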
HEK293 viab = cell viability loss counter-screen. HEK-293-SNCA-luc viability, GF-AFC fluorescence, 24 h. Potency, µM (series often up to 57.1 µM), inactives show at the top dose activity change, negative = cytotoxicity, actives largely listed as cytotoxic. 150,000 tested, 0.12% active. AID 1671193;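 note: potency is the fitted concentration of half-maximal effect; 0% = DMSO-treated cells and -100% = medium-only wells without cells; nearly all actives have a fitted effect of over 30% in size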
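HEK-293-SNCA-luc cells (1500/well) plated 24 h, then exposed 24 h to a dilution series; GF-AFC added 30 min at 37C, fluorescence 405/540 nm; normalised to medium-only and DMSO wells, Hill fit.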
SNCA expr inhib = reduces expression of the alpha-synuclein gene. Potency, µM (highest dose often 57.2 µM), for the others: at the top dose activity change, negative = inhibition, hits mostly inhibitors. HEK-293 SNCA-luciferase knock-in, luminescence, 24 h. 140,000 tested, 0.17% active;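 note: potency is the fitted concentration of half-maximal effect; plate controls were DMSO cells for no effect and cell-free wells for full effect; nearly all actives have a fitted effect of over 45% in size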
IP6K1 inh = inhibitors of human IP6K1 | activity change, % (series mostly up to about 58 µM) | IP6K1 kinase, ADP-Glo luminescence, 2 h; stronger effect = lower value | AID 1645851 | 140,000 tested, 0.81% active; in the data active = activity change below about -25%; note: % is set by controls: 0 for no effect and ±100 for the full control effect
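ADP-Glo luminescence measures ADP made by human IP6K1 during a 2 h RT reaction with ATP/IP6 (mix at 1.3 mM/130 uM); top library doses 57.5 and 19.1 uM final.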
IP6K1 conf = human IP6K1 inhibition, confirmatory | shares compounds with IP6K1 inh | recombinant IP6K1 kinase, ADP-Glo luminescence, 2 h | Potency, µM (doses to about 49 µM), for inactives: top-dose activity change, negative = inhibition, usual class: inhibitors | 1,200 tested, 13% active | AID 1645852; note: potency is the fitted concentration of half-maximal effect; % is set by controls: 0 for no effect and ±100 for the full control effect; nearly all actives have a fitted effect of over 65% in size
Active calls of the source: *; i = inactive; u = inconclusive; x = no result shown; [ ] = dose if it differs, or a comment. Unless noted, calls come from the whole dose curve; as a rule, active = well fitted curve in the direction sought with a large enough effect; inconclusive = small, poorly fitted or top-dose-only effect, or another doubt; inactive = no such curve, though single readings can be large; an effect the other way counts as inactive or inconclusive.

SMILES	KDM5B inhibitor	HEK293 viab	SNCA expr inhib	IP6K1 inh	IP6K1 conf
O=C(C1CCCN(Cc2cccc(-c3cccs3)c2)C1)N1CCN(Cc2ccccc2)CC1 (centres undefined)	x	2.6%	-17.3%	-7.0	x
CC1(COc2ccccc2)COc2ccc(C(=O)NCc3cnccn3)cc2N1 (centres undefined)	i	4.8%[87.6 µM]	15.5%[87.6 µM]	14.2	x
CC1=C(C(=O)OC(C)C)C(c2ccc(Cl)cc2)N2C(CC(=O)N3CCCC3)=CSC2=N1 (centres undefined)	u	-10.3%	13.5%	-7.1	x
Cc1nn(-c2ccccc2)c2c1C(C1CC1)N(C1CN(C(=O)c3ccc(Cl)cc3)C1)C2=O (centres undefined)	x	x	x	2.1	x
NC(=O)Cc1c[nH]c2ncc(-c3ccc(Oc4ccccc4)cc3)cc12	u	-12.7%[87.6 µM]	-15.2%[87.6 µM]	-41.8*	u
COc1ccc(Cl)cc1NC(=O)Cn1ncc2c3ccccc3n(Cc3ccccc3)c2c1=O	u	2.3%	11.3%	-26.8*	-2.0%
Cc1c(C)n(CCCN2CCOCC2)c2ncn3nc(CSc4nc5ccccc5o4)nc3c12	i	x	x	x	x
CC(Oc1cccc(Cl)c1)C(=O)NCc1nnc2ccc(-c3ccccc3)nn12 (centres undefined)	u	13.1%	-13.2%	8.1	x
O=C1OC2(c3ccccc31)c1cc(Br)c(O)c(Br)c1Oc1c2cc(Br)c(O)c1Br	x	-12.4%[23.9 µM]	-43.2%[25.6 µM]	-69.4*	3.26µM*
CCOC(=O)[C@@H]1CN(C(=O)c2ccc3c(c2)OCCCO3)[C@H]2c3cccc(F)c3O[C@@H]12	x	x	x	4.5	x
O=C(Nc1ccc2oc(-c3ccccc3F)nc2c1)c1ccccc1Cl	u	-14.8%	-4.4%	-49.4*	u
CCOC(=O)c1ccc(NC(=O)CSc2nccn2-c2cc(C)cc(C)c2)cc1	i	0.2%	-11.3%	-27.4*	u
C[S+](=O)([O-])CCn1ncc2cc(OCc3cccc(-c4ccccc4F)c3)ccc21	u	-20.5%[87.6 µM]	-12.1%[87.6 µM]	-8.2	x
Cc1cccc2c1NC(=O)C2(c1ccc(O)cc1)c1ccc(O)cc1	x	-7.5%	x	-26.0*	1.2%
Cc1cccc(-c2noc(-c3nnn4c3COC(c3ccc(F)cc3)C4)n2)c1 (centres undefined)	i	u	138.3%	-9.8	x
CN(C)c1cccc(-c2nc(N3CCOCC3)cc3c2CN(Cc2cnn(C)c2)C3=O)c1	i	-8.5%[87.6 µM]	-5.5%[87.6 µM]	10.1	x
CCc1nc2nccc(-c3ccc(OC)cc3F)n2n1	i	7.3%	-19.3%	-9.1	x
c1ccc(CN(Cc2ccccn2)[C@@H]2C[C@@H]3CO[C@H](c4ccccc4)C[C@@H]3C2)cc1	x	x	x	9.5	x
CCC(=O)N1CCc2cc(OC)c(OC)cc2C1COc1ccc2c(C)cc(=O)oc2c1 (centres undefined)	i	-4.3%	22.4%	-30.9*	-3.3%
Cc1cnc(Nc2ccc(OCCN3CCCC3)cc2)nc1Nc1cccc(S(=O)(=O)NC(C)(C)C)c1	x	u	34.9%	-0.5	25.0%
Cc1ccc(C)c(N2CCN(c3ncnc4c3nc3n4CCCC3)CC2)c1	i	-18.9%	23.3%	-29.9*	-3.0%
Cc1ccc(Cl)cc1NC(=O)c1oc2c(c1C)-c1[nH]ncc1CC2	u	1.5%	67.0%	-39.7*	u
Cc1ccc(OCC(=O)Nc2ccc3nc(SCCOc4ccccc4)sc3c2)cc1	i	1.2%	33.2%	-27.4*	-0.2%
COc1ccc(-c2onc(C)c2C(=O)NCc2ccccc2C)cc1	u	9.1%	-12.9%	21.1	x
COc1ccc(F)cc1-c1ccc(CN2CCCCC2C(=O)NCCc2ccccn2)cc1 (centres undefined)	x	x	x	2.7	x
SMILES	KDM5B inhibitor	HEK293 viab	SNCA expr inhib	IP6K1 inh	IP6K1 conf
O=S(=O)(c1ccc(-c2cc(C(F)(F)F)on2)s1)N1CCN(c2cccc(Cl)c2)CC1	i	-8.8%	-12.9%	-32.9*	60.6%
Cc1noc(-c2ccc3c(c2)OCO3)c1C(=O)NC(C)CCc1ccccc1 (centres undefined)	28.2µM*	-1.4%	-0.5%	-11.7	x
CCOC(=O)c1ccc(NC(=O)Cc2ccc(-n3c(CC)nc4cccnc43)cc2)cc1	i	u	4.7%	-44.5*	u
COC(=O)c1c(NC(=O)COc2ccc(OC)cc2)sc2c1CCC(C)C2 (centres undefined)	u	u	u	-38.0*	-12.1%
Cc1occc1-c1nc2ncccc2[nH]1	31.6µM*	8.4%[87.6 µM]	-14.2%[87.6 µM]	0.2	x
Cc1nn2c(=O)cc(COC(=O)c3ccc(F)cc3)nc2s1	i	-4.5%	71.4%	-27.2*	-13.2%
Cc1nc2scc(CC(=O)NCC(C)C)n2c(=O)c1-c1cc(C)n(-c2cccc(Cl)c2)n1	u	1.3%	13.1%	-16.3	x
CCOC(=O)c1ccc(NC(=O)c2cc(=O)c3ccc(C)c(C)c3o2)cc1	i	-9.6%	13.2%	-25.5*	1.9%
Cc1ccc(C(=O)NC2=NC(c3ccc(C)cc3)CC(=O)N2)cc1 (centres undefined)	i	-1.2%	-1.8%	-26.1*	-5.7%
CC(=O)NO	x	-16.0%[23.9 µM]	-25.6%[25.6 µM]	-27.7*	-7.0%
CN(C)C[C@@H]1CN(c2ncccn2)C[C@H]1NS(=O)(=O)c1ccc(C#N)cc1	u	0.5%	-0.3%	7.1	x
COCCN1Cc2ccc(NCC(C)C)nc2C(C)(C(=O)Nc2ccc(OC)cc2)C1 (centres undefined)	u	u	-18.9%[87.6 µM]	23.7	x
O=C(CSc1nc2c(c(=O)n1-c1ccc(Br)cc1)SCC2)N1CCCCCC1	i	x	x	x	x
O=C(Nc1ccccc1F)c1ccc(-c2ccccc2)s1	u	18.4%	20.0%	-29.6*	-11.8%
CCOc1ccc(CNC(=O)CCS(=O)(=O)c2cc3c4c(c2)CCN4C(=O)CC3)cc1OC	i	7.8%	-20.3%	-27.8*	13.2%
Cc1ccc(NC(=O)c2nc(S(C)(=O)=O)ncc2N(Cc2ccco2)Cc2ccco2)cc1C	u	8.1%	-7.4%	-28.8*	-5.1%
O=C(NCCCN1CCN(c2ccc(F)cc2)CC1)C1COc2ccccc2C1 (centres undefined)	i	2.7%	-14.1%	21.8	x
CCOC(=O)N1CCN(Cc2nc3cc(NC(=O)C(C)C)ccc3n2C(C)C)CC1	i	-10.4%	-23.2%	-35.9*	6.1%
NC(=O)Cc1c[nH]c2ncc(-c3cccc(F)c3)cc12	31.6µM*	1.3%[87.6 µM]	-0.1%[87.6 µM]	-34.8*	u
O=C(O)CCS(=O)(=O)Nc1ccccc1	i	x	x	x	x
Cc1ccccc1C(=O)Nc1cccc(-c2nc3cccnc3s2)c1	u	-12.4%	14.6%	-28.9*	u
COc1ccc(-c2cc(C(=O)N3CCC(c4ccccc4)CC3)c3cnn(C)c3n2)cc1	x	x	x	-8.2	x
O=C1C[C@@H](c2ccc(O)cc2)Oc2cc(O)ccc21	x	-8.3%	x	-35.3*	u
C#C[C@]1(OC(C)=O)CCC2C3CCc4cc(OC(C)=O)ccc4C3CCC21C (some centres undefined)	i	x	x	x	x
Cc1cn2nc(C(=O)NCc3ccccn3)cc2c(=O)[nH]1	u	2.7%	26.2%	-11.0	x
Cc1ccc2nc(C(C)NC(=O)c3cnc(-c4ccccn4)[nH]c3=O)[nH]c2c1 (centres undefined)	u	-12.4%	-15.7%	-35.8*	u
